Data on ten compounds can be found in ChEMBL document CHEMBL3988442, “University of Dundee, Small-Polar-MMV Screening Library” (2021).

The structures appear in SMILES notation. For some assays here: Measured potencies and affinities stand elsewhere.

Common to all, as to design: scale not given: direction of the effect not stated beside the values
Test [1] addresses Protein translocase subunit SecA (Escherichia coli (strain K12)) (UniProt P10408). Nature of the test: Assay to Identify E. coli SecA ATPase Inhibitors. Format: functional. Particulars: 30 µM.
The target of test [2] is T1, Ubiquitin-activating enzyme e1, putative (Leishmania donovani (strain BPK282A1)) (UniProt E9BSI1).
T1 sequence (whole entry): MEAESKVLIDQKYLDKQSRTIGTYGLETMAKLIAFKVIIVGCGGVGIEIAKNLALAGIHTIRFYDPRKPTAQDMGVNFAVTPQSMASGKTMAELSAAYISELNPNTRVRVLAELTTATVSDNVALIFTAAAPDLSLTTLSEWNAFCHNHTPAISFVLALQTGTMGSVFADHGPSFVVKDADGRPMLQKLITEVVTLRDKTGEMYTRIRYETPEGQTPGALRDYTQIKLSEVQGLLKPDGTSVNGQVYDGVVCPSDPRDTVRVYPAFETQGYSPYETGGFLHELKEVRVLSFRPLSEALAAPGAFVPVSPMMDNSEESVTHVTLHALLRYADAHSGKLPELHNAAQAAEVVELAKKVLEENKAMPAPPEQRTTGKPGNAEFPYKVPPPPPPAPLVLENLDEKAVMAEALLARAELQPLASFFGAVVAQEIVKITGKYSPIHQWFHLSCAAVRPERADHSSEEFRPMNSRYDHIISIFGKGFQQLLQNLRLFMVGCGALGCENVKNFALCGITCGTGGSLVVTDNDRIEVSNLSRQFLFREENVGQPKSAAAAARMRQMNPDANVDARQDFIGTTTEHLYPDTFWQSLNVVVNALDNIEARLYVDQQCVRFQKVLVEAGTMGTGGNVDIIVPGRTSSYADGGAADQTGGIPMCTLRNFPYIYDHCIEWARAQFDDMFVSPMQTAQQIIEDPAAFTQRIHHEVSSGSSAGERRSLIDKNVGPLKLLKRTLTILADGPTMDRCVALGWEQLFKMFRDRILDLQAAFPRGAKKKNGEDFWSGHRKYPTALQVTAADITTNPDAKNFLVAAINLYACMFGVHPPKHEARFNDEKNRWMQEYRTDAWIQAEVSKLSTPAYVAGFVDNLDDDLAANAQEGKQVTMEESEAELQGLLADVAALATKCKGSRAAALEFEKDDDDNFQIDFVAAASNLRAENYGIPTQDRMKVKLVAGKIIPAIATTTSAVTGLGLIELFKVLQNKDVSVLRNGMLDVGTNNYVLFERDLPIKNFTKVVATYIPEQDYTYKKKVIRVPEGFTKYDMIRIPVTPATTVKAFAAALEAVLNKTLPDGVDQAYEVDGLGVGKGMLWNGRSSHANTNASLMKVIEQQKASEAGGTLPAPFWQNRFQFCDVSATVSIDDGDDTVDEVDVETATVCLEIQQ
Kind of test: Leishmania donovani Ubiquitin Activating Enzyme (LdE1). It is filed as functional. The settings on record: 30 µM.

The target of test [3] is AMP-activated protein kinase, AMPK (Homo sapiens) (UniProt P54646+O43741+P54619+Q9UGJ0+Q9Y478+Q13131+Q9UGI9). Nature of the test: AMP-dependent Kinase enzyme assay. An in vitro enzyme assay that detects ADP turnover that is directly proportional to AMPK activity. This uses naive AMPK that is activated during the assay with MK-8722. It is filed as functional. The settings on record: 30 µM.

Test [4] deals with Sialic acid-binding Ig-like lectin 9 (Homo sapiens) (UniProt Q9Y336). Nature of the test: Hs-Siglec9 ALPHAscreen SOP 20170721. Particulars: 10 µM. A general note: Bead proximity is the source of the signal in Alpha formats.
Sequence of Sialic acid-binding Ig-like lectin 9 (Homo sapiens) (Q9Y336 whole entry): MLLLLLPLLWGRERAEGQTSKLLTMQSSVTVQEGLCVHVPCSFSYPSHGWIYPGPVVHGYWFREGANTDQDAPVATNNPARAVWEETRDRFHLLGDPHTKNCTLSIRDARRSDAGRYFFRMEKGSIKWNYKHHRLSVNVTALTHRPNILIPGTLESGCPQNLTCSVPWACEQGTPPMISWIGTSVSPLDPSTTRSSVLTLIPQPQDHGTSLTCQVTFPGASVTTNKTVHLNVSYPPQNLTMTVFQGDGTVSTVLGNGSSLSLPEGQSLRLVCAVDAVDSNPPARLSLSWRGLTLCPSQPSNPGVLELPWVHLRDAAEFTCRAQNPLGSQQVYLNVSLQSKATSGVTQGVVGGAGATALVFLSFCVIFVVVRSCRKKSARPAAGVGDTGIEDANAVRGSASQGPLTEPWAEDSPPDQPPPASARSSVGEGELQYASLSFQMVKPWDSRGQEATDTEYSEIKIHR
For test [5], the system named is Trypanosoma cruzi. Nature of the test: Trypanosoma cruzi phosphomannomutase and mannose-1-phosphate guanylyltransferase assay. It is filed as functional. The settings on record: 10 µM.
Test [6] has as its target T2, Arginase-2, mitochondrial (Homo sapiens) (UniProt P78540).
T2 sequence (whole entry): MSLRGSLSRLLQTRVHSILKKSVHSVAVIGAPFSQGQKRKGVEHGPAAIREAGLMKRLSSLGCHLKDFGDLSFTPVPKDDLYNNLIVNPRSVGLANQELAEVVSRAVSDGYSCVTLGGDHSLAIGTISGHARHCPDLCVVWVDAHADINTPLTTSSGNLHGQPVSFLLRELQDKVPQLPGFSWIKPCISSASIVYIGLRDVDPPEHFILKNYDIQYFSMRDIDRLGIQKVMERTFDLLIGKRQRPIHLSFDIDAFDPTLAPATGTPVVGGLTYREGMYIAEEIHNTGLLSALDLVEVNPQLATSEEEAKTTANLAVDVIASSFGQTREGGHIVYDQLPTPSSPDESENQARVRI
Kind of test: in vitro enzyme assay to detect the production of urea directly proportional to the activity of Arginase II. Also: in the data most compounds retested in dose-response had high values. The settings on record: 33.3 µM. It is filed as functional.

Test [7] deals with T3, Proteasome subunit beta (Trypanosoma cruzi) (UniProt O96673).
T3 sequence (whole entry): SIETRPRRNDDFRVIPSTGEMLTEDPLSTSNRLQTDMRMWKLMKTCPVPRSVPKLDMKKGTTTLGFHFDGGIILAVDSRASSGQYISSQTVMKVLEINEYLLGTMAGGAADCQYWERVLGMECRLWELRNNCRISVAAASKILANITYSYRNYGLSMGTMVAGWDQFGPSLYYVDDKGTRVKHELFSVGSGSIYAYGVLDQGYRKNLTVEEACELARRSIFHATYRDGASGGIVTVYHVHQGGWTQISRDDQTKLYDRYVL
Nature of the test: Trypanosoma cruzi proteasome chymotrypsin-like activity (TcProtChymo) assay. Also: in the data most compounds retested in dose-response had high values. The settings on record: 9.37 µM. Format: functional.

The species entered for test [8] is Homo sapiens. Kind of test: To identify inhibition of the IFN signalling (Jak-Stat) pathway via expression of an eGFP reporter gene under the control of an IFN-stimulated response element (ISRE) containing MxA promoter. Format: functional. Particulars: 30 µM. On the technique in general: Reporter assays use an easily measured gene product as a stand-in for the process of interest.

Test [9] has as its target T4, Tyrosyl-tRNA synthetase, putative (Trypanosoma cruzi (strain CL Brener)) (UniProt Q4DSP6).
T4 sequence (whole entry): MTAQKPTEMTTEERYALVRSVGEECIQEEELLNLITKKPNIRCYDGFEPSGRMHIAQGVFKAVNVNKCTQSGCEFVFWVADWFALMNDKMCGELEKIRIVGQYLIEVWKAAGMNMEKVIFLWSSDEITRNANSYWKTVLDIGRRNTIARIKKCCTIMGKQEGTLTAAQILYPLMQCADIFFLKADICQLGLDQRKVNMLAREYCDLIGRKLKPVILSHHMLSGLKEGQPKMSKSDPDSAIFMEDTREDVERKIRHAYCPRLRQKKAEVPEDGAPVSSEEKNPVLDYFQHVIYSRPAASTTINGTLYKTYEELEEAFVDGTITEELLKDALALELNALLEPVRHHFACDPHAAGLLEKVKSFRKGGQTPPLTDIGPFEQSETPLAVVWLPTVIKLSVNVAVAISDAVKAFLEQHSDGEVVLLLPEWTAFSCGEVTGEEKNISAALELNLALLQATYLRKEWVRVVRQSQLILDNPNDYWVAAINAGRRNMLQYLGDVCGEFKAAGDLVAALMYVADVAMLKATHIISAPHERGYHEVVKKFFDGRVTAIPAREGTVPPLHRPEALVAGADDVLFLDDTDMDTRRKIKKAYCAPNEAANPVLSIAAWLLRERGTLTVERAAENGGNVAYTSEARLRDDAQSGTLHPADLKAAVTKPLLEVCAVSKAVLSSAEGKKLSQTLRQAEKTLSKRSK
Nature of the test: Trypanosoma cruzi tyrosyl tRNA synthetase (TcYRS) _High Tyrosine SOP. Also: in the data most compounds retested in dose-response had high values. It is filed as functional. The settings on record: 30 µM.

For test [10], the target named is T4, Tyrosyl-tRNA synthetase, putative (Trypanosoma cruzi (strain CL Brener)). Nature of the test: Trypanosoma cruzi tyrosyl tRNA synthetase (TcYRS) SOP. Format: functional. Particulars: 30 µM.
The target in test [11] is Chromo domain-containing protein 1 (Saccharomyces cerevisiae (strain ATCC 204508 / S288c) (Baker's yeast)) (UniProt P32657). Kind of test: ScCHD-1 Enzyme Inhibition Assay. Also: in the data most compounds retested in dose-response had high values. It is filed as functional. Particulars: 30 µM.
Sequence of Chromo domain-containing protein 1 (Saccharomyces cerevisiae (strain ATCC 204508 / S288c) (Baker's yeast)) (P32657 whole entry, the tested form may be a part): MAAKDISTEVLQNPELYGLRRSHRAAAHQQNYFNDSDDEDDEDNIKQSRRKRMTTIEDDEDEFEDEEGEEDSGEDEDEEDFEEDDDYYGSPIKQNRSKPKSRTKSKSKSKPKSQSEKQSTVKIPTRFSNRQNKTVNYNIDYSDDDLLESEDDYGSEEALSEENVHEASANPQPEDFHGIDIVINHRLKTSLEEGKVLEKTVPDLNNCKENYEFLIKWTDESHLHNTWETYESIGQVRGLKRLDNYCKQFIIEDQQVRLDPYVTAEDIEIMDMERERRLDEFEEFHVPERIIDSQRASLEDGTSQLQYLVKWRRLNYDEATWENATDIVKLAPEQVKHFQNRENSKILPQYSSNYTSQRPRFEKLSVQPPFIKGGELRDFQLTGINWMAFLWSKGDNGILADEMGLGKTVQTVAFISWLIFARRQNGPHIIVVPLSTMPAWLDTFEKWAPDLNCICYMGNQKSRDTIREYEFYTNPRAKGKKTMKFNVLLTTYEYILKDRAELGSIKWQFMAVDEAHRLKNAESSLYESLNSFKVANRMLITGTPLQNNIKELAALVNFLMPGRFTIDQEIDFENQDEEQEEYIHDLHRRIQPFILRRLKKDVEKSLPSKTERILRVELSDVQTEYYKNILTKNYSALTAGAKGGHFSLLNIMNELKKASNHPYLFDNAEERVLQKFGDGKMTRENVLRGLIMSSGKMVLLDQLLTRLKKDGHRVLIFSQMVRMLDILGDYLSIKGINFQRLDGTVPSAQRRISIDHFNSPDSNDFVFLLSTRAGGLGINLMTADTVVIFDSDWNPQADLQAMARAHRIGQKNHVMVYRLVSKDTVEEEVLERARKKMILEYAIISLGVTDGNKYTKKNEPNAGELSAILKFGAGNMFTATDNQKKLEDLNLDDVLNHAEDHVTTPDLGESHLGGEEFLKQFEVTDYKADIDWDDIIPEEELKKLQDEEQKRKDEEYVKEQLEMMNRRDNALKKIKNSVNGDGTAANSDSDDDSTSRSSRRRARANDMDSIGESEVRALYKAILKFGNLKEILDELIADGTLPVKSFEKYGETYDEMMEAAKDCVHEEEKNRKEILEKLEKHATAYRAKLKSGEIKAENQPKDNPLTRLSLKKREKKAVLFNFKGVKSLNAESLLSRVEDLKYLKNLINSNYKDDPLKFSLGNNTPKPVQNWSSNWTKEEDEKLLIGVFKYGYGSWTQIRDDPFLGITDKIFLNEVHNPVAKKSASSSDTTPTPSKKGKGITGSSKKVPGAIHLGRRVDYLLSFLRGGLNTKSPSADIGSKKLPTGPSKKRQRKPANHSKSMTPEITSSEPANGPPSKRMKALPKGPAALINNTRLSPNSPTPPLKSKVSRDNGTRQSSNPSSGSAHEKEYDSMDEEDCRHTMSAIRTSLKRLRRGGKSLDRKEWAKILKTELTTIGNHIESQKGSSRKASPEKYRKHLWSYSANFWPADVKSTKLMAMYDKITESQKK

Sequence of Protein translocase subunit SecA (Escherichia coli (strain K12)) (P10408 whole entry): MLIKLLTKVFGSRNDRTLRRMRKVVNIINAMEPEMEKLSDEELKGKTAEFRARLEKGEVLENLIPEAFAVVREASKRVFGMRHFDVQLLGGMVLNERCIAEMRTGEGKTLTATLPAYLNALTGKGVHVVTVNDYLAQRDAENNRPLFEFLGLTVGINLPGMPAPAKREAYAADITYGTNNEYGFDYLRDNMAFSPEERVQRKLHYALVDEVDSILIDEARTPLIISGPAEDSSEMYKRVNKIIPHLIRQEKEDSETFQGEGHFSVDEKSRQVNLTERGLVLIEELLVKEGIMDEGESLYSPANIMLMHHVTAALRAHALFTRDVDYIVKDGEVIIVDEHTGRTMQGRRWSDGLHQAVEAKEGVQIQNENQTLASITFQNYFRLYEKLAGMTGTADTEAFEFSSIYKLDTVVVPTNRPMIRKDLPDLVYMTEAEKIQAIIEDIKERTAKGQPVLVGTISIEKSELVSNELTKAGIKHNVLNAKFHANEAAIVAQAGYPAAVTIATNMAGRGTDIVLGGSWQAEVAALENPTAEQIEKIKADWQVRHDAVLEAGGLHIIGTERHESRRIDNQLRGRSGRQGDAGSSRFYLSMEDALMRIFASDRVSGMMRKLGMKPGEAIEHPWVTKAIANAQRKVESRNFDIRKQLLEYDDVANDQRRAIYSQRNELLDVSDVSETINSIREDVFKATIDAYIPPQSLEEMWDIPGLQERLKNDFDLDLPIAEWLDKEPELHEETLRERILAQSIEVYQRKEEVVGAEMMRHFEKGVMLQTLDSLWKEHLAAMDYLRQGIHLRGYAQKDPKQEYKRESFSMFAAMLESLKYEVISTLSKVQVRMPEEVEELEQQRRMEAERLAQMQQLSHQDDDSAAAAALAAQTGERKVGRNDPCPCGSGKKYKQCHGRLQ

`Nc1cc(N2CCCC2c2cnccn2)ncn1` (stereo not given): the Percent Effect was -0.532% in test [1]; 9.46% in [2]; -1.66% in [3]; -2.65% in test [4]; 2.96% in [5]; -5.34% in test [6]. Moreover, the Percent Effect in [7] is 14.8%; in test [8], 2.07%; in test [9], 8.6%; in test [10], 14.3%; in [11], -13.1%.

For `CN(Cc1cccs1)C(=O)CS(=O)(=O)Cc1ccc(Cl)c(Cl)c1`, the Percent Effect was -3.83% in test [1]; 2.6% in test [2]; 4.47% in test [3]; -21.6% in [4]; 5.39% in [5]; -2.74% in test [6]. The Percent Effect in test [7] is 16.7%; in test [8] it was 6.68%; in test [9], -11.4%; in test [10], -2.35%; in test [11], -21.7%.

As for `NC(=O)c1nnn(-c2ccc(Br)cc2)n1`, the Percent Effect in [1] is -5.42%; in test [2] it was 18.2%; in test [3] it was -6.83%; in test [4], -10.8%; in [5], 7.59%; in test [6] it was 3.23%. Also, the Percent Effect is 11.5% in test [7]; 17.2% in [8]; 5.29% in test [9]; 6.41% in test [10]; -9.19% in [11].

As for `O=C(Cn1cc(C(=O)O)ccc1=O)NCc1ccc(F)c(Cl)c1`, the Percent Effect is -2.28% in test [1]; 9.33% in [2]; -1.08% in test [3]; -0.406% in test [4]; 4.91% in test [5]; -6.87% in test [6]. The Percent Effect in [7] was 11.7%; in [8], 27%; in test [9] it was 4.23%; in test [10], 12.8%; in test [11], -7.6%.

On to `CN(C)c1ccc(C(=O)N2CCN(C(=O)N3CCCCC3)CC2)nn1`, for which the Percent Effect in [1] was -6.05%; in test [2], 7.79%; in [3], 4.21%; in [4], 10.5%; in test [5] it was 5.8%; in test [6], -3.92%. For the same compound, the Percent Effect is 4.56% in test [7]; 3.45% in test [8]; 0% in test [9]; 7.32% in test [10]; -13.4% in [11].

As to `CN1CCCN(C[C@@H]2CN(C(=O)CCC3CCCC3)C[C@@H]2CO)CC1`, the Percent Effect was -5.09% in test [1]; 7.79% in test [2]; 1.31% in test [3]; 18.7% in test [4]; 4.62% in test [5]; -8.28% in test [6]. The Percent Effect is 3.66% in [7]; -0.683% in test [8]; 6.45% in test [9]; 11.1% in test [10]; -3.02% in test [11].

Turning to `c1cnc(N2CCC3(CCN(Cc4ccncc4)CC3)CC2)nc1`, the Percent Effect was -0.982% in [1]; 0% in [2]; 7.11% in [3]; 7.41% in [4]; -2.25% in test [5]; -4.14% in test [6]. Also, the Percent Effect in test [7] was 13.1%; in [8], -0.931%; in [9] it was 1.08%; in test [10], 5.13%; in [11], 13%.

Regarding `CN(C)c1cc(CNC(=O)c2ccc(F)cc2F)ccn1`, the Percent Effect in test [1] was -4.79%; in test [2], 28.6%; in [3], -1.46%; in test [4] it was 10.4%; in test [5], 5.62%; in test [6], -1.78%. The Percent Effect in test [7] was 8.11%; in test [8], 8.43%; in test [9] it was 5.83%; in test [10], 24.4%; in [11], -9.26%.

As to `CC(C)CN1Cc2c(C(=O)N(C)C)ncn2-c2ccccc2S1(=O)=O`, the Percent Effect in [1] is -3.52%; in test [2] it was 5.41%; in [3], -2.12%; in test [4], -3.11%; in test [5], -2.83%; in [6], 0.319%. Besides, the Percent Effect in test [7] was 11.6%; in test [8] it was -4.16%; in [9], 3.24%; in [10] it was 15.4%; in test [11] it was 0.625%.

As for `Cc1cc(C)n(C2CCCN(C(=O)C3=NN(C)C(=O)CC3)C2)n1` (stereo not given), the Percent Effect in [1] is -0.53%; in test [2], 18.9%; in test [3], -18.2%; in test [4], -2.77%; in test [5] it was 5%; in test [6], -12.8%. Further, the Percent Effect in test [7] was 11.9%; in test [8], 23.2%; in test [9], 8.37%; in test [10], 25.9%; in [11], -9.84%.
